High-throughput results deposited in PubChem by National Center for Advancing Translational Sciences (NCATS).
AmpC inh no detg: AmpC beta-lactamase inhibition without detergent | P00811 | AmpC nitrocefin hydrolysis, absorbance 480 nm, 0.0001% Triton | Potency, µM (doses to about 57.1 µM), actives largely listed as inhibitors | 330,000 tested, 0.52% active | AID 485341; note: nearly all actives have a fitted effect of over 20% in size
Target sequence (P00811 whole entry, looked up): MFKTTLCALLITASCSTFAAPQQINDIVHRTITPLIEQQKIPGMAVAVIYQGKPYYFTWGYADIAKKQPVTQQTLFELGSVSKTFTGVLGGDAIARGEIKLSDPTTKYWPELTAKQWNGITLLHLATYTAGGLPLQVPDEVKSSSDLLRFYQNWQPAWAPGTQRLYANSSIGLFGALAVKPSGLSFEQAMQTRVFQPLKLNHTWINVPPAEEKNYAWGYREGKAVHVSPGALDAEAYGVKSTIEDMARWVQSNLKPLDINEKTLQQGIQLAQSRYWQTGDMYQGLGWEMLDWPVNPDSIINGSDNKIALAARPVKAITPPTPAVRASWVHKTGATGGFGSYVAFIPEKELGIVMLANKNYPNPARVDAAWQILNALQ
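AmpC (5.3 nM in the dispensed reagent) in 20 mM phosphate pH 7.0 with 0.01% (detergent screen) or 0.0001% Triton X-100 was preincubated with compounds for 15 min at room temperature. Nitrocefin was then added from an 800 uM solution, and hydrolysis was followed at 480 nm.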
Pf growth 48h: inhibits P. falciparum growth in the first generation, 48 h | P. falciparum luciferase growth in erythrocytes, 48 h | Potency, µM (titrated, usually from 28.7 µM), most hits filed as inhibitors | 310,000 tested, 5.9% active | AID 504832
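Luciferase-expressing parasites in RBCs, 2% Hct / 0.1% parasitemia final; RPMI 1640 + 0.5% Albumax; 37 C, 5% CO2, one generation; luminescence read-out, lower signal = inhibition.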
AMA1 RON2 block: inhibitors of Plasmodium falciparum AMA1-RON2 interaction. AlphaScreen AMA1-biotinylated RON2 peptide binding. Potency, µM (top dose mostly 58.2 µM), actives largely listed as inhibitors. 360,000 tested, 0.2% active; note: nearly all actives have a fitted effect of over 45% in size
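AMA1 (3D7) with his tag at 25 nM final met compounds first, then biotinylated RON2 peptide at 25 nM; detection used donor plus acceptor beads, 10 µg/mL apiece, read by AlphaScreen after 30 min at room temperature.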
HCV inh: inhibitors of hepatitis C virus infection. Potency, µM (titrated, usually from 41.8 µM), actives largely listed as inhibitors. 340,000 tested, 3.4% active. Huh7.5.1 HCVcc-Cre infection, luciferase reporter, 44 h. AID 651820
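Cells seeded at 1,000/well and cultured 4 h, then compounds added followed by HCVcc-Cre virus (~0.5 moi). After 44 h further culture, luciferase substrate was added, plates held 15 min at room temperature, and luminescence read for 15 sec.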
AmpC inh detg: blocks E. coli AmpC beta-lactamase in detergent assay; P00811; AmpC hydrolysis of nitrocefin, absorbance 480 nm, 0.01% Triton; Potency, µM (series often up to 114 µM), actives largely listed as inhibitors; 370,000 tested, 0.041% active; AID 485294; note: nearly all actives have a fitted effect of over 25% in size
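20 mM phosphate pH 7.0 + 0.01% (detergent screen) or 0.0001% Triton X-100; 5.3 nM AmpC reagent; cpd preinc 15 min RT; nitrocefin (800 uM stock) to start; A480 q20 s × 4 min; Activity was normalised to no-enzyme and no-compound control wells.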
Pf growth 96h: P. falciparum growth inhibition at 96 hour, primary screen for plastid delayed-death inhibitors; AID 504834; P. falciparum luciferase reporter growth, 96 h; Potency, µM (series often up to 28.7 µM), most hits filed as inhibitors; 320,000 tested, 6.9% active
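Two-generation exposure (96 h) targets delayed-death phenotype. Reporter parasites carrying integrated firefly luciferase, in red cells at 2% hematocrit and 0.05% parasitemia final, kept at 37 C, 5% CO2; luminescence loss indicates inhibition.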
Numbers stand for hits; n = inactive; u = inconclusive; x = not tested or not shown; [ ] = dose if it differs, or a comment. This is a sample that favours compounds with a hit; in the whole collection about 11% have one here. Calls come from the whole dose curve; as a rule, active = well fitted curve in the direction sought with a large enough effect; inconclusive = small, poorly fitted or top-dose-only effect, or another doubt; inactive = no such curve, though single readings can be large; an effect the other way counts as inactive or inconclusive.

SMILES	AmpC inh no detg	Pf growth 48h	AMA1 RON2 block	HCV inh	AmpC inh detg	Pf growth 96h
Cc1ccc(-n2nc3c(=O)n(C(C)C(=O)NCCCc4ccccc4)nc(C)c3c2C)cc1 (centres undefined)	n	u	n	u	n	8.3µM
FC(F)(F)c1cc(-c2cccs2)nc(-n2cc(Br)cn2)n1	n	x	n	11.2µM	n	n
O=C(c1ccc(Cl)cc1)c1ccccc1C(=O)N1CCOCC1	n	n	n	n	u	n
CCC(C(=O)OC)n1nnc2sc(-c3ccccc3)cc2c1=O (centres undefined)	x	x	x	x	n	x
CC(=O)c1ccc(COC(=O)c2cc3ccccc3oc2=O)cc1	n	n	n	n	n	13.1µM
O=C(NCc1ccc(F)cc1)c1cc2n(n1)CCCN(Cc1ccc(F)cc1)C2=O	x	x	x	x	n	x
Cc1nn(Cc2ccccc2Cl)c(C)c1NC(=O)CCCn1nc([N+](=O)[O-])c(Cl)c1C	n	n	n	n	n	4.65µM
COc1ccc(CNC(=O)COc2ccc(S(=O)(=O)N3CCCCC3)cc2Cl)cc1	n	13µM	n	u	n	n
COc1cc(C(=O)NC2CCCc3ccccc32)ccc1OCC(=O)Nc1ccc(F)cc1 (centres undefined)	n	u	n	n	n	13.1µM
O=C(Cn1c(=O)n(Cc2ccc(C(=O)NCc3ccccc3Cl)cc2)c(=O)c2ccccc21)Nc1ccc(F)c(Cl)c1	x	x	x	x	n	x
CCn1cc(C(=O)N[C@@H](CCSC)C(=O)NCCOC)c(=O)c2cc3c(cc21)OCO3	n	u	n	n	n	11.7µM
CCc1cccc(NC(=O)c2cccc3c2C(=O)N(CC2CCCO2)C3)c1 (centres undefined)	n	u	n	11µM	n	u
CN1C(=O)c2ccccc2Sc2ccc(NC(=O)N3CCN(c4cccc(Cl)c4)CC3)cc21	x	x	x	x	n	x
Cc1cn2c(=O)cc(COC(=O)c3ccc(NC(=O)c4ccccc4C)cc3)nc2s1	x	x	x	x	n	x
COc1ccccc1OCC(=O)NCC1(N2CCOCC2)CCCCC1	x	x	x	x	n	x
C=CCn1c(SCC(=O)NC2CCCCC2)nc2ccccc2c1=O	n	n	n	n	u	n
CN1/C(=C\C(=O)COC(=O)c2ccc([N+](=O)[O-])o2)C(C)(C)c2ccccc21	n	u	n	n	n	13µM
COC(=O)CN1C(=O)CSc2ccc(S(=O)(=O)Nc3ccc(F)c(Cl)c3)cc21	x	x	x	x	n	x
Cc1cc(C)c2cc(C(O)c3nnnn3Cc3ccccc3)c(=O)[nH]c2c1 (centres undefined)	n	u	n	n	n	n
CCOc1ccc2c(c1)C(N(CCN1CCOCC1)C(=S)Nc1ccccc1OC)CC(C)(C)O2 (centres undefined)	n	u	n	n	n	10.4µM
COc1ccccc1NCc1cccn1-c1nnc(N2CCOCC2)s1	x	x	x	x	n	x
Cc1sc2nc(SCC(=O)C(C)(C)C)n(Cc3ccco3)c(=O)c2c1C	n	3.7µM	n	u	n	10µM
Cc1cccc(N2CCN(C(=O)CCn3c(=O)c4cccn4c4cccnc43)CC2)c1C	x	x	x	x	n	x
COc1ccc(CCNC(=O)Cn2c(=O)cc(C(F)(F)F)c3c(C)nn(C)c32)cc1OC	x	x	x	x	n	x
Cc1cc(C)c2nc(N3CCCC(C(=O)NCc4ccccc4F)C3)sc2c1 (centres undefined)	x	x	x	x	n	x
SMILES	AmpC inh no detg	Pf growth 48h	AMA1 RON2 block	HCV inh	AmpC inh detg	Pf growth 96h
O=C1[C@@H]2Cc3c([nH]c4ccccc34)C(c3ccccc3)N2C(=O)CN1CCO (some centres undefined)	n	n	n	n	n	n
O=[N+]([O-])c1cc(S(=O)(=O)N2CCCCC2)ccc1NCCCN1CCOCC1	n	u	n	n	u	1.5µM
O=C(N/N=C\C=C\c1ccc(Br)cc1)c1ccc2c(c1)OCO2	n	n	n	n	45µM	n
Cc1ccc(C(c2c(NC(=O)c3ccco3)sc(C)c2C)N2CCOCC2)cc1 (centres undefined)	x	x	n	x	x	x
COc1cc(C2CC(=O)Oc3c(C(CCN4CCN(c5ccccc5)CC4)c4ccc(N(C)C)cc4)c(OC)cc(OC)c32)cc(OC)c1OC (centres undefined)	n	4.1µM	14µM	n	n	4.1µM
O=C(CC1Sc2ccccc2NC1=O)OCc1cc(=O)oc2cc(O)ccc12 (centres undefined)	u	n	n	u	n	4.7µM
CC(=O)c1cccc(NC(=O)c2cc(-c3ccncc3)nc3ccccc23)c1	n	12µM	n	u	n	u
COc1cc(C2CC(=O)Oc3c2c(=O)[nH]c2ccccc32)cc(OC)c1OC (centres undefined)	x	x	x	x	n	x
O=C(c1cc(F)c(F)cc1Cl)N1CCN(c2ncccn2)CC1	n	n	n	n	n	5.22µM
COc1cc(OC)c(N(C)C(=O)Nc2cn(CC(C)C)c(=O)c3ccccc23)cc1Cl	x	x	x	x	n	x
Nc1c(-c2nc(-c3ccc4c(c3)OCO4)cs2)c2ccccn2c1C(=O)c1ccccc1	x	x	x	x	n	x
COc1ccccc1CNC(=O)CSc1ncc2c(n1)-c1cc(Cl)ccc1N(Cc1ccccc1)S2(=O)=O	x	x	x	x	n	x
CCc1ccc(NC(=O)C2CCN(c3cc(C)nc4c(-c5ccc(Cl)cc5)c(C)nn34)CC2)cc1	x	x	x	x	n	x
CC1CCN(C(=O)c2cc3c(=O)n4ccccc4nc3s2)CC1	n	n	n	n	n	u
COc1ccccc1NC(=O)c1c(C)cc(C)nc1SCC(=O)c1ccc(Cl)cc1	x	x	x	x	n	x
COc1ccc(C)cc1S(=O)(=O)N(C)CC(=O)N1CCCC1	n	n	n	n	n	12µM
NC(=O)c1ccc(N=Nc2c(O)c3ccccc3[nH]c2=O)cc1	n	2.6µM	x	x	u	1.5µM
Cc1cc(C)c(NC(=O)CN(CC(=O)O)CC(=O)O)c(C)c1Br	x	n	x	x	x	3.4µM
COc1ccc(C2CC(C(F)(F)F)n3ncc(C(=O)Nc4cccc(O)c4)c3N2)cc1OC (centres undefined)	n	10.4µM	n	u	u	x
COc1ccc(CNC(=O)c2sc3nc4n(c(=O)c3c2C)CCC4)cc1	x	x	x	x	n	x
O=C(O)c1ccc2c(c1)C(=O)N(c1ccc(Cl)cn1)C2=O	0.631µM	n	n	n	u	n
COc1cc(Cl)c(NC(=O)CN(C)S(=O)(=O)c2ccc3[nH]c4c(c3c2)CCCC4)c(OC)c1	x	x	x	x	n	x
CC(C)COC(=O)C1C(=O)CC(C)(O)C(C(=O)OCC(C)C)C1c1cccnc1 (centres undefined)	n	9.3µM	n	n	n	x
COc1ccc(N2CCN(S(=O)(=O)c3ccc4c(c3)CC(C)N4C(C)=O)CC2)cc1 (centres undefined)	x	x	x	x	n	x
CN(C)S(=O)(=O)c1ccc(Cl)c(C(=O)Nc2cccc([N+](=O)[O-])c2)c1	n	u	n	11µM	n	n
Cc1oc(-c2cccs2)nc1CN1CCN(CC(C)C)C(CCO)C1 (centres undefined)	n	n	n	n	n	1.9µM
